# About 21,000 targets were measured; listed, in parts, are those with the largest changes and a random draw of the rest.
# Assays:
# Assay in all cases: probe-labelled cysteine peptide fold change vs DMSO (competition) (log2 fold change); higher = less target engagement (more negative = stronger competition)
# Conditions in all cases: THP-1, incubation time: 4 h
# [1] = target: A6NIZ1_A6NIZ1_118_VKDTDDVPMILVGNKCDLEDERVVGK<|>RAP1B_P61224_118_VKDTDDVPMILVGNKCDLEDERVVGK (UniProt P61224+A6NIZ1)
# [2] = target: A6NNZ2_A6NNZ2_303_NMMAACDPR<|>TUBB4A_P04350_303_NMMAACDPR<|>TUBB_P07437_303_NMMAACDPR<|>TUBB4B_P68371_303_NMMAACDPR<|>TUBB3_Q13509_303_NMMAACDPR<|>TUBB2A_Q3ZCM7_303_NMMAACDPR<|>TUBB8_Q9BUF5_303_NMMAACDPR<|>TUBB6_Q9BVA1_303_NMMAACDPR (UniProt Q9BVA1+Q3ZCM7+Q13509+P68371+P07437+P04350+Q9BUF5+A6NNZ2)
# [3] = target: ABCC1_P33527_1047_CLHVDLLHSILR (UniProt P33527)
# Sequence of UniProt P33527 (P33527 whole entry, looked up): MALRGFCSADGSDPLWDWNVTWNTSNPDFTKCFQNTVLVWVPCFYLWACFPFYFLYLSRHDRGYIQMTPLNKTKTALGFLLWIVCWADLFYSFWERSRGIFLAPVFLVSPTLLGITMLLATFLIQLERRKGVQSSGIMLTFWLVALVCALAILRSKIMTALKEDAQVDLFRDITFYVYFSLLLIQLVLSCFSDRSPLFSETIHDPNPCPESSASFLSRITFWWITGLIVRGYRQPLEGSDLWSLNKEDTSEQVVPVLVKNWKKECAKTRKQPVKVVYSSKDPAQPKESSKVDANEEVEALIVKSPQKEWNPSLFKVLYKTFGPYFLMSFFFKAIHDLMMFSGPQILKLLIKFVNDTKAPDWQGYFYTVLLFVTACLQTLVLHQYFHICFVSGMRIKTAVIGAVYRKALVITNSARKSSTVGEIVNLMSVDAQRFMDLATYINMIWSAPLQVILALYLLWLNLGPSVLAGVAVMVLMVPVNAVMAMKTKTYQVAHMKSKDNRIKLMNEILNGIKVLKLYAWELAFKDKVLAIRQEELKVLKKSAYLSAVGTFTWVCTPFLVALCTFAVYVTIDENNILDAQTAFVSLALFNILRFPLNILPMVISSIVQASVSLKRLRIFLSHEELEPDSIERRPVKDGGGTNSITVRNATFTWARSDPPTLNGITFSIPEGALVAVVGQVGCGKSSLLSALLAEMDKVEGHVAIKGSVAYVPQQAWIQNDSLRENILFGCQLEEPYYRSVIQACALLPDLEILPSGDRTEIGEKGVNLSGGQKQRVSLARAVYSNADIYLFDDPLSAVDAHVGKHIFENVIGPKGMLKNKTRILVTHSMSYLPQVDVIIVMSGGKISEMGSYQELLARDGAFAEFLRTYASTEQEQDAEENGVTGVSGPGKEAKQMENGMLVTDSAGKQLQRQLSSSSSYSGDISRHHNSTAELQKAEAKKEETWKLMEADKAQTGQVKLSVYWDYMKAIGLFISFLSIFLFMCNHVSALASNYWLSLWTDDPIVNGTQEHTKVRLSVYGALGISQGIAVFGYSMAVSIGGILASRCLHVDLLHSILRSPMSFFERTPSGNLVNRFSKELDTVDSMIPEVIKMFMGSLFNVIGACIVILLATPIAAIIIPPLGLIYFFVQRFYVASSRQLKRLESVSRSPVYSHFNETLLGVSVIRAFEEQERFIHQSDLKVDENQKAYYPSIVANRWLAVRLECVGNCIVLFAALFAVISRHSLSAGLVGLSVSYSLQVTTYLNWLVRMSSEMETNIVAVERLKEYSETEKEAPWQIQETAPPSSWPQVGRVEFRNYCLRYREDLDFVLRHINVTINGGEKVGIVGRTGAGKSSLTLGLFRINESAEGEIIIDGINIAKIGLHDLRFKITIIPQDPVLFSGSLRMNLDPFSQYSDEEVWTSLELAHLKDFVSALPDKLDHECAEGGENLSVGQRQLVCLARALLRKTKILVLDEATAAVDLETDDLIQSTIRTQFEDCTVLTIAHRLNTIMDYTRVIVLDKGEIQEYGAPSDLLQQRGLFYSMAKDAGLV
# [4] = target: ABCF2_Q9UG63_586_LIQQVAQEIWVCEK (UniProt Q9UG63)
# Sequence of UniProt Q9UG63 (Q9UG63 whole entry, looked up): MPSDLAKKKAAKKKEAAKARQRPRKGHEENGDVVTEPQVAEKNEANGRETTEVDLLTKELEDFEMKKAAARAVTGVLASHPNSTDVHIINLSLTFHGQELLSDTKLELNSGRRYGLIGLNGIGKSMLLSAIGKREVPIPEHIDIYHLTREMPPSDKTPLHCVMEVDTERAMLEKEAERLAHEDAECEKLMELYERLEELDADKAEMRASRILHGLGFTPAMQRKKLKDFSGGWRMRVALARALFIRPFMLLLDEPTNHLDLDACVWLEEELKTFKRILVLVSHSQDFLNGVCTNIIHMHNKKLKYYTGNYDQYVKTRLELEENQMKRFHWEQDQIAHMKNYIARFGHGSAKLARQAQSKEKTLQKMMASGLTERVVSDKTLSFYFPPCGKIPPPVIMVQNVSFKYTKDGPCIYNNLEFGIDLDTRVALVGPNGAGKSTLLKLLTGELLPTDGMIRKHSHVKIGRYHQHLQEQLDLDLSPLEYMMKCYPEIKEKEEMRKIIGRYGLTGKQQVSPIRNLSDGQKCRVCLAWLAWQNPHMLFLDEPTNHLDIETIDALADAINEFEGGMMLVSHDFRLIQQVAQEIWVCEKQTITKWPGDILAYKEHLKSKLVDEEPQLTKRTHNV
# [5] = target: ABHD10_Q9NUJ1_229_EAEHHCLLHSPIPVNCPIR (UniProt Q9NUJ1)
# Sequence of UniProt Q9NUJ1 (Q9NUJ1 whole entry, looked up): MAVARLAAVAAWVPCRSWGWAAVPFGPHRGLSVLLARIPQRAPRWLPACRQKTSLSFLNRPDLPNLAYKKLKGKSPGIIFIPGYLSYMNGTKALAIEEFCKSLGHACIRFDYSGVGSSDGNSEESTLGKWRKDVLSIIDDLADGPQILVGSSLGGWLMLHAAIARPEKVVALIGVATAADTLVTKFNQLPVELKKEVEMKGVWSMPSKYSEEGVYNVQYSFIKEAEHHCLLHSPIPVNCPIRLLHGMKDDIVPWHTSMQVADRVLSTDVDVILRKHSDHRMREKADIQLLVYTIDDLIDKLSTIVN
# [6] = target: ABHD15_Q6UXT9_323_EFEEALFCHTK (UniProt Q6UXT9)
# [7] = target: ABHD16A_O95870_544_HLHNFEATHCTPLPAQNFQMPWHL (UniProt O95870)
# [8] = target: ABHD17B_Q5VST6_250_CQRPVEPLWVEGAGHNDVELYGQYLER (UniProt Q5VST6)
# [9] = target: ACAA1_P09110_123_QCSSGLQAVASIAGGIR (UniProt P09110)
# Sequence of UniProt P09110 (P09110 whole entry, looked up): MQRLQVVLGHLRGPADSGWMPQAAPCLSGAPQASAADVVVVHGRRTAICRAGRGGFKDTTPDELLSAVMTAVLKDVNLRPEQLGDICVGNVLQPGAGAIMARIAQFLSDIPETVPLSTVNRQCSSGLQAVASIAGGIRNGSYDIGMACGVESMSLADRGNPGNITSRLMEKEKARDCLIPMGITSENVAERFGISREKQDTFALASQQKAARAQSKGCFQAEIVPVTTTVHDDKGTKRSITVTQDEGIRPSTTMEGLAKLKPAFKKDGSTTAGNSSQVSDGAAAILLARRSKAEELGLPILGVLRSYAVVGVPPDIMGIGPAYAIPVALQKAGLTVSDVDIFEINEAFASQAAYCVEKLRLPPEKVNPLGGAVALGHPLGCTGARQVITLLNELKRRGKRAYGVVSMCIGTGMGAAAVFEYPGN
# [10] = target: ACAA1_P09110_177_ARDCLIPMGITSENVAER (UniProt P09110)
# Sequence of UniProt P09110 (P09110 whole entry, looked up): as above
# [11] = target: ACAA2_P42765_116_EAEVVLCGGTESMSQAPYCVR (UniProt P42765)
# [12] = target: ACAD9_Q9H845_271_GSNTCEVHFENTK (UniProt Q9H845)
# Sequence of UniProt Q9H845 (Q9H845 whole entry, looked up): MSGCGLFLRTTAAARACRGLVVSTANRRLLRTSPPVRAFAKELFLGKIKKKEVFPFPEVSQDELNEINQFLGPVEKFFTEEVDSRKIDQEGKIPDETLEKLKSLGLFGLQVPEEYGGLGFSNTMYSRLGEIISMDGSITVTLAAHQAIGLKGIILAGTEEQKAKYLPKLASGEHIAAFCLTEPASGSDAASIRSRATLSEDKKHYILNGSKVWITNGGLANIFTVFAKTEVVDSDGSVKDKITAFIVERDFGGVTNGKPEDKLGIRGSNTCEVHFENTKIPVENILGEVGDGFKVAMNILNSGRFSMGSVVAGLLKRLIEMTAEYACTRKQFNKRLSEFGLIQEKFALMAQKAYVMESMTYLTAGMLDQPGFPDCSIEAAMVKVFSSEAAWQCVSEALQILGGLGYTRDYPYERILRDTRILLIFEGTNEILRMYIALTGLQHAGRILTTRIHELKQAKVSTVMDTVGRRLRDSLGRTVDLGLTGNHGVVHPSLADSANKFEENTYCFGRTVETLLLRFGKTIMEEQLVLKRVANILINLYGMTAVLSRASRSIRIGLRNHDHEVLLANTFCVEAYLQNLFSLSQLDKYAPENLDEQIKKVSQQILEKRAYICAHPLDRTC
# [13] = target: ACADS_P16219_109_GCASTGVIMSVNNSLYLGPILK (UniProt P16219)
# [14] = target: ACADVL_P49748_237_TSAVPSPCGK (UniProt P49748)
# Sequence of ACADVL_P49748_237_TSAVPSPCGK (P49748 whole entry, looked up): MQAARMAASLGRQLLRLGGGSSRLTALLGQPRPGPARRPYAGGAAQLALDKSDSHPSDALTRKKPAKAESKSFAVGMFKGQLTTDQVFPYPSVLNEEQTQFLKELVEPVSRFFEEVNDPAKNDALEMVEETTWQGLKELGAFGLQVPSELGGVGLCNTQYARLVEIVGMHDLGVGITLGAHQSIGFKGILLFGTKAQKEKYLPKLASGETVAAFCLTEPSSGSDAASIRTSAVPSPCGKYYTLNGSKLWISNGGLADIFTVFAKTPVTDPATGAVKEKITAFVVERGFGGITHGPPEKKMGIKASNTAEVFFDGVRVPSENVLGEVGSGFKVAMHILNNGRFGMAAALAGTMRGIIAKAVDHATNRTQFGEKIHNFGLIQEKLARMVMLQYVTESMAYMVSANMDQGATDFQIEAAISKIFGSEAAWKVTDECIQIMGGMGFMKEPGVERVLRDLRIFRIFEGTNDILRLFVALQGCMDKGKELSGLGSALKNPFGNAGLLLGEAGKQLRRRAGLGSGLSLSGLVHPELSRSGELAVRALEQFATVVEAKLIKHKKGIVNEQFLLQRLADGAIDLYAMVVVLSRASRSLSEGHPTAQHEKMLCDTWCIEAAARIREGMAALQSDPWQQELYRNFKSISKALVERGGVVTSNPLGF
# [15] = target: ACADVL_P49748_477_LFVALQGCMDK (UniProt P49748)
# Sequence of ACADVL_P49748_477_LFVALQGCMDK (P49748 whole entry, looked up): as above
# [16] = target: ACADVL_P49748_603_MLCDTWCIEAAAR (UniProt P49748)
# Sequence of UniProt P49748 (P49748 whole entry, looked up): as above
# [17] = target: ACAP2_Q15057_329_FCFEVVSPTK (UniProt Q15057)
# [18] = target: ACAP2_Q15057_691_GPLHHATVLGHTGQVCLFLK (UniProt Q15057)
# [19] = target: ACAT1_P24752_196_IHMGSCAENTAK (UniProt P24752)
# Sequence of UniProt P24752 (P24752 whole entry, looked up): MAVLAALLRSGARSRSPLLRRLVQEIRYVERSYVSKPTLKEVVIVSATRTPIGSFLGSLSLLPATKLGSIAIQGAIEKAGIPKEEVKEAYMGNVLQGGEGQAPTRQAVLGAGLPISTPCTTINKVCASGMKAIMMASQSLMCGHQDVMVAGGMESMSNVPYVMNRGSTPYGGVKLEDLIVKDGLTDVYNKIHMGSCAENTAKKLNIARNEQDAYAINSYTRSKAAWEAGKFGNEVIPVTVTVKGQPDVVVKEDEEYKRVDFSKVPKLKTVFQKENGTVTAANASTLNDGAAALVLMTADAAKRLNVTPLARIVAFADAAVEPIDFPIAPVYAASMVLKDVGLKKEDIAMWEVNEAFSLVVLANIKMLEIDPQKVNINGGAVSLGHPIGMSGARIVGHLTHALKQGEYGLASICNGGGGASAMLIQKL
# [20] = target: ACAT1_P24752_413_QGEYGLASICNGGGGASAMLIQK (UniProt P24752)
# Sequence of UniProt P24752 (P24752 whole entry, looked up): as the sequence (P24752 whole entry, looked up) above
# [21] = target: ACAT2_Q9BWD1_360_VNIEGGAIALGHPLGASGCR (UniProt Q9BWD1)
# [22] = target: ACLY_P53396_633_GVTIIGPATVGGIKPGCFK (UniProt P53396)
# [23] = target: ACO2_Q99798_451_DLGGIVLANACGPCIGQWDRK (UniProt Q99798)
# 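Further: competitive profiling in live THP-1 cells: cysteine peptides tagged with an iodoacetamide desthiobiotin (IA-DTB) probe, intensity after compound treatment relative to DMSO-treated cells.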
compound,measurement,setting,value
Cc1cc(C(=O)N2CCCN(C(=O)CCl)CC2)ccc1-c1ccccc1 [compound 10],probe-labelled cysteine peptide fold change,[1]; 10 µM,-0.667
same,probe-labelled cysteine peptide fold change,[1]; 50 µM,-1.16
same,probe-labelled cysteine peptide fold change,[2]; 10 µM,-0.0352
same,probe-labelled cysteine peptide fold change,[2]; 50 µM,-0.104
same,probe-labelled cysteine peptide fold change,[3]; 10 µM,-0.245
same,probe-labelled cysteine peptide fold change,[3]; 50 µM,-0.823
same,probe-labelled cysteine peptide fold change,[4]; 10 µM,0.35
same,probe-labelled cysteine peptide fold change,[4]; 50 µM,0.325
same,probe-labelled cysteine peptide fold change,[5]; 10 µM,0.0491
same,probe-labelled cysteine peptide fold change,[5]; 50 µM,0.0493
same,probe-labelled cysteine peptide fold change,[6]; 10 µM,0.0269
same,probe-labelled cysteine peptide fold change,[6]; 50 µM,-0.0455
same,probe-labelled cysteine peptide fold change,[7]; 10 µM,-0.497
same,probe-labelled cysteine peptide fold change,[7]; 50 µM,-1.15
same,probe-labelled cysteine peptide fold change,[8]; 10 µM,0.198
same,probe-labelled cysteine peptide fold change,[8]; 50 µM,0.147
same,probe-labelled cysteine peptide fold change,[9]; 10 µM,-0.136
same,probe-labelled cysteine peptide fold change,[9]; 50 µM,-0.197
same,probe-labelled cysteine peptide fold change,[10]; 10 µM,-0.114
same,probe-labelled cysteine peptide fold change,[10]; 50 µM,0.0101
same,probe-labelled cysteine peptide fold change,[11]; 10 µM,-0.0523
same,probe-labelled cysteine peptide fold change,[11]; 50 µM,0.00696
same,probe-labelled cysteine peptide fold change,[12]; 10 µM,0.0883
same,probe-labelled cysteine peptide fold change,[12]; 50 µM,0.106
same,probe-labelled cysteine peptide fold change,[13]; 10 µM,0.363
same,probe-labelled cysteine peptide fold change,[13]; 50 µM,0.27
same,probe-labelled cysteine peptide fold change,[14]; 10 µM,-0.143
same,probe-labelled cysteine peptide fold change,[14]; 50 µM,-0.259
same,probe-labelled cysteine peptide fold change,[15]; 10 µM,-0.223
same,probe-labelled cysteine peptide fold change,[15]; 50 µM,0.311
same,probe-labelled cysteine peptide fold change,[16]; 10 µM,-0.105
same,probe-labelled cysteine peptide fold change,[16]; 50 µM,-0.188
same,probe-labelled cysteine peptide fold change,[17]; 10 µM,0.23
same,probe-labelled cysteine peptide fold change,[17]; 50 µM,0.177
same,probe-labelled cysteine peptide fold change,[18]; 10 µM,-0.107
same,probe-labelled cysteine peptide fold change,[18]; 50 µM,-1.08
same,probe-labelled cysteine peptide fold change,[19]; 10 µM,-0.282
same,probe-labelled cysteine peptide fold change,[19]; 50 µM,-1.22
same,probe-labelled cysteine peptide fold change,[20]; 10 µM,-0.164
same,probe-labelled cysteine peptide fold change,[20]; 50 µM,-1.09
same,probe-labelled cysteine peptide fold change,[21]; 10 µM,0.232
same,probe-labelled cysteine peptide fold change,[21]; 50 µM,0.226
same,probe-labelled cysteine peptide fold change,[22]; 10 µM,-0.00834
same,probe-labelled cysteine peptide fold change,[22]; 50 µM,0.0362
same,probe-labelled cysteine peptide fold change,[23]; 10 µM,-0.125
same,probe-labelled cysteine peptide fold change,[23]; 50 µM,-0.398

# Reference: the supplement of paper PMC12067093, “Discovery and optimisation of a covalent ligand for TRIM25 and its application to targeted protein ubiquitination” (Chemical Science, 2025)
